Source: PubChem BioAssay (Tox21)
Records with an inconclusive call do not appear. Calls of active or inactive are those of the source. Unless noted, calls come from the whole dose curve; as a rule, active = well fitted curve in the direction sought with a large enough effect in the repeat runs; inconclusive = weak or mixed curves; inactive = no such curve, though single readings can be large; an effect the other way counts as inactive or inconclusive.

Assays:
[1] = qHTS assay to identify small molecule agonists of the hypoxia (HIF-1) signaling pathway - cell viability counter screen (AID 1224844; calls by dose curve; note: nearly all actives have a fitted effect of over 50% in size)
How it was run: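 Multiplexed with the HRE beta-lactamase assay, this viability read used CellTiter-Glo luminescence (30 min, RT) on HRE-bla ME-180 cells treated 17 hrs with compounds in 0.5% dialyzed FBS medium.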

[2] = qHTS assay to identify small molecule agonists of H2AX (AID 1224845; active = well fitted activation curve with a large enough effect in the signal ratio in the repeat runs, not every such curve was filed as active; the % refers to the signal ratio)
How it was run: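 Wild-type CHO-K1 cells plated overnight, then exposed 3 hr at 37C to compounds at 15 concentrations (0.76% DMSO). Lysed, then HTRF anti-pH2AX(S139)-cryptate/anti-H2AX-d2 detection after 24 hr at room temperature; emissions 665 and 620 nm.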

[3] = qHTS assay to identify small molecule agonists of the hypoxia (HIF-1) signaling pathway (AID 1224846; active = well fitted activation curve with a large enough effect in the signal ratio in the repeat runs, not every such curve was filed as active; the % refers to the signal ratio)
How it was run: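 Hypoxia-pathway activation was scored as increased beta-lactamase from an HRE-controlled reporter in ME-180 cells; plated at 2,000 cells per well with 0.5% dialyzed FBS, they were exposed 17 hrs to compounds and then given CCF4-AM.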

[4] = qHTS assay to identify small molecule agonists of H2AX - cell viability counter screen (AID 1224847; calls by dose curve; note: top concentration of the series differs between compounds; nearly all actives have a fitted effect of over 30% in size)
How it was run: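 Cytotoxicity counter screen in wild-type CHO-K1 cells: a 3 hr compound treatment at 37C across 15 concentrations, followed by CellTiter-Glo luminescence to gauge viable cells.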

[5] = qHTS assay to identify small molecule antagonists of the estrogen related receptor (ERR) signaling pathway from Tox21 library (AID 1224848); note: nearly all actives have a fitted effect of over 50% in size
How it was run: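 Cells: ERR line, 2,000/well; 6 h preincubation 37 C/5% CO2. Cpd in DMSO via pin tool; 18 h, 37 C. ONE-Glo, 30 min RT, luminescence.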

[6] = qHTS assay to identify small molecule agonists of the estrogen related receptor (ERR) signaling pathway from Tox21 library (AID 1224849; calls by dose curve; note: nearly all actives have a fitted effect of over 15% in size); conditions: ERR reporter cell line, ONE-Glo luciferase, 18 h; at 92.4 µM (top of the series) unless noted
How it was run: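 Six hours post-seeding at 37 C/5% CO2, ERR cells receive DMSO-solubilised compounds; after 18 h at 37 C, ONE-Glo reagent is applied and luminescence recorded.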

[7] = qHTS RealTime-Glo MT Cell Viability Assay in HEK293 cells - 32 hour (AID 1224868); note: top concentration of the series differs between compounds; nearly all actives have a fitted effect of over 50% in size
How it was run: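 Tox21 10K qHTS, HEK293, 600 cells/well, RealTime-Glo reagent co-dispensed with cells; 5 h preincubation, compound by pintool, 37 C, luminescence at 0–40 h.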

[8] = A CellTox Green Cytotoxicity Assay to monitor cytotoxicity in HEK293 cells - 0 hour (AID 1224869); note: nearly all actives have a fitted effect of over 50% in size
How it was run: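 Seeding of HEK293 cells together with cytotoxicity dye preceded a 5 h incubation at 37 C/5% CO2. Test compounds in DMSO were then added and fluorescence monitored across 40 h.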

[9] = qHTS RealTime-Glo MT Cell Viability Assay in HepG2 cells - 24 hour (AID 1224867); note: nearly all actives have a fitted effect of over 50% in size
How it was run: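 Cells + NanoLuc/prosubstrate dispensed (600 cells/well) → 5 h at 37 C/5% CO2 → compounds in DMSO transferred → 40 h incubation at 37 C, luminescence read at 0, 8, 16, 24, 32, 40 h.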

[10] = biological target: Thyrotropin receptor (Homo sapiens) (UniProt P16473); assay: qHTS assay to identify small molecule agonists of the thyroid stimulating hormone receptor (TSHR) signaling pathway (AID 1224843; calls by dose curve; note: nearly all actives have a fitted effect of over 45% in size)
How it was run: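 TSHR-expressing HEK293 cells (800 per well) were exposed to compounds for 30 min at room temperature. cAMP was then detected by HTRF competition with cAMP-d2 and anti-cAMP cryptate, read after 1 h at room temperature. Fifteen concentrations, triplicate.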
% is set by controls: 0 for no effect and ±100 for the full control effect.

Chain of Thyrotropin receptor (Homo sapiens) (P16473 whole entry, looked up): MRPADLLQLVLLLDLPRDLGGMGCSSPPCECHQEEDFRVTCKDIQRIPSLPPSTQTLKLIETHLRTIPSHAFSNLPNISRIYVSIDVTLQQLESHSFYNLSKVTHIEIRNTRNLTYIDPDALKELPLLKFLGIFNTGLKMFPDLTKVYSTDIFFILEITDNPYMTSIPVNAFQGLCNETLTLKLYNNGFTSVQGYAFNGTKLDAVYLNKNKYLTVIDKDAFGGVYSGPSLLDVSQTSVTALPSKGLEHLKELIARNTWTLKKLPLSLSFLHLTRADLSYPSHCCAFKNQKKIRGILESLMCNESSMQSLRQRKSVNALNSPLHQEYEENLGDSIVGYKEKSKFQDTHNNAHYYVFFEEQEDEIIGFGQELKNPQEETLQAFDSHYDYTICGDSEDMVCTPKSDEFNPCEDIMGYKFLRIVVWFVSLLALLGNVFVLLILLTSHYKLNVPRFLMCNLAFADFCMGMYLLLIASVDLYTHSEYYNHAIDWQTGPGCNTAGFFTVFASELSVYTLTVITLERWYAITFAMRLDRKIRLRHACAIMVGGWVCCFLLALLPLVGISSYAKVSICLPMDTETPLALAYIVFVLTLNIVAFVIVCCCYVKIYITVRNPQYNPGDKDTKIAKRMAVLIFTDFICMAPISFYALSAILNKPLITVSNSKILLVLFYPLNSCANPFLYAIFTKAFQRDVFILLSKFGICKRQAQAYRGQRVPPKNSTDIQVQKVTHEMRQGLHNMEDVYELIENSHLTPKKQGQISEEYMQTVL

Cn1cnc2c(F)c(Nc3ccc(Br)cc3Cl)c(C(=O)NOCCO)cc21
inactive: Potency [1] | Potency [2] | outcome [3] | Potency [4] | Potency [5] | activity change, positive = activation [6] -7.67% [at 42.5 µM] | Potency [7] | Potency [8]

Cc1c[nH]c(=S)[nH]c1=O
inactive: Potency [1] | Potency [2] | outcome [3] | Potency [4] | Potency [9] | Potency [7] | Potency [8]

C=CCCCCCCCCO
inactive: Potency [10] | Potency [2] | outcome [3] | Potency [4] | Potency [9] | Potency [7]

CCOc1ccc2nc(N)sc2c1
inactive: Potency [10] | outcome [3] | Potency [5] | Potency [9] | Potency [7] | Potency [8]
active: activity change, positive = activation [6] 78%

OCCN1CCN(CCO)CC1
inactive: Potency [10] | Potency [2] | outcome [3] | Potency [4] | Potency [9] | Potency [7] | Potency [8]

CCCC(CCC)(C(=O)OCC)C(=O)OCC
inactive: Potency [10] | Potency [2] | Potency [4] | Potency [9] | Potency [7] | Potency [8]

C=CCCC=C
inactive: Potency [10] | Potency [4] | Potency [5] | activity change, positive = activation [6] 2.68% | Potency [9] | Potency [7] | Potency [8]

CCN(CCCc1ccccc1)CCCc1ccccc1
inactive: Potency [10] | Potency [2] | Potency [4] | Potency [5] | activity change, positive = activation [6] -7.88% [at 42.5 µM] | Potency [9] | Potency [8]

C=Cc1ccccc1
inactive: Potency [1] | Potency [2] | outcome [3] | Potency [4] | Potency [9] | Potency [7]

CC(C)O
inactive: Potency [10] | Potency [4] | Potency [9] | Potency [7]

CC(CNC1CCCCC1)OC(=O)c1ccccc1 (configuration not stated)
inactive: Potency [10] | Potency [2] | Potency [4] | Potency [5] | Potency [9] | Potency [7] | Potency [8]

CC1(O)CSC(C)(O)CS1 (configuration not stated)
inactive: Potency [1] | Potency [2] | outcome [3] | Potency [4] | Potency [9] | Potency [7]

CCOC(=O)C1CC(=O)C(=C(O)C2CC2)C(=O)C1 (configuration not stated)
inactive: Potency [1] | Potency [2] | outcome [3] | Potency [4] | Potency [5] | activity change, positive = activation [6] 6.54% | Potency [9] | Potency [7] | Potency [8]

CCCCCCCCOC(=O)CCCCCCCCC(=O)OCCCCCCCC
inactive: Potency [1] | Potency [2] | outcome [3] | Potency [4] | Potency [5] | activity change, positive = activation [6] 3.45% | Potency [9] | Potency [7] | Potency [8]

O=C1CCCCC1C1CCCCC1 (configuration not stated)
inactive: Potency [10] | Potency [2] | outcome [3] | Potency [4] | Potency [9] | Potency [7]

Cc1cc2c(s1)Nc1ccccc1N=C2N1CCN(C)CC1
inactive: Potency [1] | Potency [2] | outcome [3] | Potency [4] | Potency [5] | activity change, positive = activation [6] -1.9% [at 42.5 µM] | Potency [9] | Potency [7]

CN(CCCN1c2ccccc2CCc2ccccc21)CC(=O)c1ccc(Cl)cc1
inactive: Potency [10] | Potency [2] | outcome [3] | Potency [4] | Potency [9] | Potency [7] | Potency [8]

CC1(C)O[C@@H]2C[C@H]3[C@@H]4CCC5=CC(=O)CC[C@]5(C)[C@@]4(F)[C@@H](O)C[C@]3(C)[C@]2(C(=O)CCl)O1
inactive: Potency [10] | Potency [2] | Potency [4] | Potency [9] | Potency [8]

CC(C)C[C@H](NC(=O)OCC1c2ccccc2-c2ccccc21)C(=O)O
active: activity change, positive = activation [6] 147%
inactive: Potency [10] | Potency [2] | Potency [4] | Potency [5] | Potency [9] | Potency [7] | Potency [8]

CCCCC(CC)COC(=O)COc1cc(Cl)c(Cl)cc1Cl (configuration not stated)
inactive: Potency [1] | Potency [2] | Potency [4] | Potency [9] | Potency [7] | Potency [8]

O=C(O)CN(CCN(CC(=O)O)CC(=O)O)CCN(CC(=O)O)CC(=O)O
inactive: activation (H2AX phosphorylation) [2] 1.06% [at 31.6 µM] | activity change, negative = cytotoxicity [4] 0.16% [at 31.6 µM] | activity, negative = inhibition [5] 11.2% [at 19 µM] | activity change, positive = activation [6] 5.66% [at 19 µM] | activity change, negative = cytotoxicity [9] 0.5% [at 15.8 µM] | cytotoxicity [8] 4.99% [at 15.8 µM]

CC(C)CC(=O)OCc1ccccc1
inactive: Potency [2] | outcome [3] | Potency [4] | Potency [9] | Potency [7] | Potency [8]

CCCN(CCC)C(=O)C(CCC(=O)O)NC(=O)c1ccccc1 (configuration not stated)
inactive: Potency [1] | Potency [2] | Potency [4] | Potency [5] | activity change, positive = activation [6] 0.999% [at 42.5 µM] | Potency [9] | Potency [7] | Potency [8]

CC(C)C1=CC2=CC[C@@H]3[C@](C)(CCC[C@@]3(C)C(=O)O)[C@H]2CC1
inactive: Potency [2] | Potency [4] | activity change, positive = activation [6] -16.7% | Potency [9] | Potency [7] | Potency [8]

C=CC(C)(O)CC/C=C(\C)CCC=C(C)C (configuration not stated)
inactive: Potency [2] | outcome [3] | Potency [4] | Potency [9] | Potency [7]

Nc1ccc(Oc2ccc(N)c(N)c2)cc1
inactive: Potency [1] | outcome [3] | Potency [4] | Potency [5] | Potency [9] | Potency [8]
active: activity change, positive = activation [6] 53.1%

O=C(O[C@@H](C(=O)O)[C@@H](OC(=O)c1ccccc1)C(=O)O)c1ccccc1
inactive: Potency [2] | Potency [4] | Potency [5] | activity change, positive = activation [6] -13.3% | Potency [9] | Potency [7] | Potency [8]

NC(=O)Cc1cccc(C(=O)c2ccccc2)c1N
inactive: Potency [1] | Potency [2] | Potency [4] | Potency [9] | Potency [7] | Potency [8]
